The values that follow come from PubChem BioAssay (NCI).

Holding throughout (assay): NCI-60 one-dose screen, 48 h (100 = growth as untreated, 0 = no growth, -100 = all killed)
Holding throughout (settings): 10 µM unless noted

Test [1] relates to NCI-H23 lung.
Test [2] has as its system NCI-H226 lung.
In test [3] the test system is NCI-H322M lung.
Test [4] deals with HOP-62 NSCLC.
The test system of test [5] is NCI-H460 lung.
Test [6] concerns HOP-92 NSCLC.
The test system of test [7] is NCI-H522 lung.
Test [8] has as its system A549/ATCC NSCLC.
Test [9] concerns 786-0 renal.
The test system of test [10] is COLO 205 colon.
The subject of test [11] is DU-145 prostate.
In test [12] the test system is K-562 leukemia.
Test [13] concerns MALME-3M melanoma.
Test [14] relates to MDA-MB-231 breast.
Test [15] concerns RXF 393 renal.
Test [16] deals with SF-268 CNS.
In test [17] the test system is SF-295 CNS.
The subject of test [18] is SF-539 CNS.
Test [19] relates to UACC-257 melanoma.
In test [20] the test system is M14 melanoma.

The panel holds about 83,000 compounds, 20% with a hit somewhere; the sample as a whole holds those more often.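 The endpoint reported here, percent growth, reads 100 for growth as untreated, 0 for no net growth and -100 for all cells dead.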 A number with no mark means an inactive call. The source made the active and inactive calls. The calls were made as follows: active = growth percent below 10; inactive = the rest.

`CN(C)CCSC1=Nc2ccc(Cl)cc2C(c2ccccc2Cl)N(C)C1` (stereo not given): the growth was 90% in [1]; 52.4% in test [2]; 58.7% in [3]; 55.9% in [4]; 78.7% in test [5]; 51.4% in [6]. The growth in [7] is 71.8%; in test [8], 78%; in test [9], 65.2%; in test [10], 70.4%; in [11] it was 94.2%; in [12], 47.9%. Besides, the growth in test [13] is 58.8%; in test [14] it was 51.1%; in [15], 104%; in [16], 86.3%; in [17], 59.7%; in test [18], 58%. In addition, the growth in test [19] is 72.3%; in test [20] it was 60.3%.
With `CCCCCCCCCCCCCCCCCC1=NCCCN1CCO`, the growth in test [1] was 106%; in [2], 103%; in test [3], 101%; in test [4], 90.7%; in test [5], 105%; in test [6], 95.5%. The growth in test [7] is 103%; in test [8] it was 94.7%; in test [9], 104%; in test [10], 108%; in [11] it was 108%; in [12], 100%. In addition, the growth is 97.4% in [13]; 87.8% in test [14]; 124% in test [15]; 98.9% in [16]; 96% in test [17]; 103% in test [18]. Further, the growth in test [19] was 96.1%; in [20], 99.7%.
With `CN(C)c1ccc(/C=C/c2ccnc3ccccc23)cc1`, the growth is 58.6% in [1]; 23.5% in test [2]; 97.3% in test [3]; 61.8% in test [4]; 21.7% in [5]; 27.2% in [6]. The growth is -24% (active) in test [7]; 24.7% in test [8]; 54.7% in test [9]; 40.6% in [10]; 78.1% in [11]; 25.1% in test [12]. The growth was 60.2% in test [13]; 57.4% in test [14]; 70% in test [16]; 31.7% in test [17]; 47.2% in [18]; 41.9% in test [19]. In addition, the growth in test [20] was 44.3%.
As to `CN=C(N)N/N=C(\C)c1ccc2c(c1)Cc1ccccc1-2`, the growth is 10.7% in test [1]; -39.1% (active) in test [2]; -85% (active) in test [3]; -73.3% (active) in [4]; -97.9% (active) in [5]; -8.45% (active) in test [6]. Further, the growth in test [7] is 12.2%; in test [8] it was -66.4% (active); in test [9], -77.9% (active); in test [10], -100% (active); in [11], -85.9% (active); in [12], -81.5% (active). Moreover, the growth is -85% (active) in test [13]; -67.5% (active) in test [14]; -28.4% (active) in test [15]; -44.2% (active) in test [16]; -51.9% (active) in test [17]; -70.3% (active) in test [19]. The growth in test [20] was -96.1% (active).
As to `N=C1C=C(N)C(=O)c2ccccc21`, the growth was -82.3% (active) in test [1]; -63% (active) in [2]; -88.4% (active) in test [3]; -94.3% (active) in test [4]; -67.8% (active) in test [5]; -38.8% (active) in test [6]. Moreover, the growth was -67% (active) in test [7]; -71.7% (active) in test [8]; -99.6% (active) in test [9]; -93.7% (active) in test [10]; -99.5% (active) in test [11]; -4.96% (active) in test [12]. Also, the growth in [13] is -83.7% (active); in test [14], -12.5% (active); in test [15] it was -97.1% (active); in [16], -68.4% (active); in test [18], -95.8% (active); in test [19], -77.2% (active). In test [20], the growth is -86.5% (active).
Turning to `O=C(c1ccccc1)C(Br)[N+](=O)[O-]` (stereo not given), the growth in test [1] is 99.8%; in [2] it was 101%; in test [3], 101%; in test [4] it was 73.6%; in test [5] it was 101%; in test [6] it was 103%. The growth in [7] was 64.4%; in test [8], 69.6%; in test [9] it was 106%; in [10] it was 86.8%; in test [11] it was 105%; in test [12], 25.8%. Also, the growth in [13] was 54.4%; in test [14], 93.2%; in [15], 117%; in test [16], 102%; in [17], 101%; in test [19], 79%. Also, the growth in test [20] is 84.3%.
Turning to `c1ccc(-c2cc3cc4ccccc4cn3c2)cc1`, the growth was 89.3% in test [1]; 73.1% in test [2]; 99.6% in test [3]; 78.7% in test [4]; 88.3% in [5]; 76.5% in test [6]. In addition, the growth is 79.4% in [7]; 89.9% in [8]; 102% in test [9]; 95.1% in test [10]; 101% in [11]; 64.3% in [12]. In addition, the growth is 91.3% in test [13]; 81.6% in test [14]; 104% in test [15]; 95.7% in [16]; 84.8% in test [17]; 104% in test [18]. Further, the growth in [19] was 91.6%; in test [20], 94.7%.
On to `O=S(=O)(O)c1cnccn1`, for which the growth in test [1] is 97.6%; in test [2], 104%; in test [3], 101%; in test [4], 71.6%; in [5], 123%; in test [6], 94.2%. Also, the growth was 96% in test [7]; 73.9% in test [8]; 97.8% in [9]; 107% in test [10]; 110% in test [11]; 106% in test [12]. The growth in [13] is 108%; in [14], 108%; in test [15], 114%; in test [16], 102%; in test [17], 101%; in [18] it was 97.2%. Moreover, in test [20], the growth is 100%.
